# PubChem BioAssay AID1159580 (chemical genetic matrix, 2015)
# Values joined by “and” are separate entries in the source; they are usually repeats but may differ in a detail not shown here. Equal entries are not always repeated. Among all 5,500 compounds or so, about 2,000 (36%) were called active. About 18% were inconclusive and are not listed. Rule as the data show it: active = normalized growth mostly below about 0.91 (no sharp cut-off); inconclusive = no clear call, values can overlap the other calls; inactive = mostly above about 0.92. This is one part of the list.
# Test: chemical genetic growth profiling, strain panel (AID 1159580);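 also: tested at 20 µM; growth read once vehicle control cultures reached saturation at 30 °C; 1 = growth at the plate median or of vehicle wells; lower values mean less growth of the strain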
# Conditions: S. cerevisiae deletion strains, growth OD
structure (smiles),measurement,setting,value
O=C(O)c1cc2ccccc2c(Cc2c(O)c(C(=O)O)cc3ccccc23)c1O,normalized growth,"locus YAL021C, strain ccr4, stronger effect = lower value",0.967 (inactive)
same,normalized growth,"locus YAL026C, strain drs2, stronger effect = lower value",1.01 (inactive)
same,normalized growth,"locus YAL030W, strain snc1, stronger effect = lower value",0.994 (inactive)
same,normalized growth,"locus YBL061C, strain skt5, stronger effect = lower value",0.99 (inactive)
same,normalized growth,"locus YBR009C, strain hhf1, stronger effect = lower value",0.988 (inactive)
same,normalized growth,"locus YBR021W, strain FUR4, stronger effect = lower value",1.02 (inactive)
same,normalized growth,"locus YBR023C, strain chs3, stronger effect = lower value",0.996 (inactive)
same,normalized growth,"locus YBR171W, strain sec66, stronger effect = lower value",1 (inactive)
same,normalized growth,"locus YBR229C, strain ROT2, stronger effect = lower value",1.01 (inactive)
same,normalized growth,"locus YBR231C, strain swc5, stronger effect = lower value",0.977 (inactive)
same,normalized growth,"locus YBR279W, strain paf1, stronger effect = lower value",0.99 (inactive)
same,normalized growth,"locus YCL011C, strain gbp2, stronger effect = lower value",1 (inactive)
same,normalized growth,"locus YCL016C, strain dcc1, stronger effect = lower value",0.989 (inactive)
same,normalized growth,"locus YCL029C, strain bik1, stronger effect = lower value",1.01 (inactive)
same,normalized growth,"locus YCL061C, strain MRC1, stronger effect = lower value",1 (inactive)
same,normalized growth,"locus YCL069W, strain vba3, stronger effect = lower value",1 (inactive)
same,normalized growth,"locus YCR088W, strain abp1, stronger effect = lower value",1.01 (inactive)
same,normalized growth,"locus YDL005C, strain med2, stronger effect = lower value",1 (inactive)
same,normalized growth,"locus YDL035C, strain GPR1, stronger effect = lower value",1.01 (inactive)
same,normalized growth,"locus YDL040C, strain nat1, stronger effect = lower value",0.995 (inactive)
same,normalized growth,"locus YDL074C, strain BRE1, stronger effect = lower value",0.94 (inactive)
same,normalized growth,"locus YDL101C, strain DUN1, stronger effect = lower value",1 (inactive)
same,normalized growth,"locus YDL134C, strain PPH21, stronger effect = lower value",0.997 (inactive)
same,normalized growth,"locus YDL185W, strain tfp1, stronger effect = lower value",1.01 (inactive)
same,normalized growth,"locus YDL192W, strain arf1, stronger effect = lower value",1 (inactive)
same,normalized growth,"locus YDR001C, strain nth1, stronger effect = lower value",1.01 (inactive)
same,normalized growth,"locus YDR069C, strain doa4, stronger effect = lower value",0.989 (inactive)
same,normalized growth,"locus YDR101C, strain arx1, stronger effect = lower value",1.01 (inactive)
same,normalized growth,"locus YDR137W, strain rgp1, stronger effect = lower value",1.04 (inactive)
same,normalized growth,"locus YDR159W, strain sac3, stronger effect = lower value",0.97 (inactive)
same,normalized growth,"locus YDR162C, strain NBP2, stronger effect = lower value",0.985 (inactive)
same,normalized growth,"locus YDR195W, strain ref2",0.977 (inactive)
same,normalized growth,"locus YDR297W, strain sur2, stronger effect = lower value",0.995 (inactive)
same,normalized growth,"locus YDR318W, strain mcm21, stronger effect = lower value",0.988 (inactive)
same,normalized growth,"locus YDR334W, strain swr1, stronger effect = lower value",0.996 (inactive)
same,normalized growth,"locus YDR335W, strain msn5, stronger effect = lower value",1.01 (inactive)
same,normalized growth,"locus YDR388W, stronger effect = lower value",0.996 (inactive)
same,normalized growth,"locus YDR392W, strain spt3, stronger effect = lower value",0.911 (inactive)
same,normalized growth,"locus YDR502C, strain sam2, stronger effect = lower value",1 (inactive)
same,normalized growth,"locus YEL003W, strain gim4, stronger effect = lower value",1.02 (inactive)
same,normalized growth,"locus YEL037C, strain rad23, stronger effect = lower value",0.999 (inactive)
same,normalized growth,"locus YEL061C, strain CIN8 (second series), stronger effect = lower value",1 (inactive)
same,normalized growth,"locus YEL061C, strain CIN8, stronger effect = lower value",1.03 (inactive)
same,normalized growth,"locus YER015W, strain faa2, stronger effect = lower value",0.988 (inactive)
same,normalized growth,"locus YER016W, strain bim1, stronger effect = lower value",1 (inactive)
same,normalized growth,"locus YER110C, stronger effect = lower value",0.989 (inactive)
same,normalized growth,"locus YER111C, strain swi4, stronger effect = lower value",1.01 (inactive)
same,normalized growth,"locus YER155C, strain BEM2 (second series), stronger effect = lower value",0.962 (inactive)
same,normalized growth,"locus YER155C, strain BEM2, stronger effect = lower value",0.992 (inactive)
same,normalized growth,"locus YER167W, strain BCK2, stronger effect = lower value",1 (inactive)
same,normalized growth,"locus YFR010W, strain ubp6, stronger effect = lower value",1.01 (inactive)
same,normalized growth,"locus YGL078C, strain dbp3, stronger effect = lower value",1.01 (inactive)
same,normalized growth,"locus YGL086W, strain mad1, stronger effect = lower value",1 (inactive)
same,normalized growth,"locus YGL167C, strain pmr1, stronger effect = lower value",0.994 (inactive)
same,normalized growth,"locus YGL173C, strain kem1, stronger effect = lower value",0.997 (inactive)
same,normalized growth,"locus YGL227W, strain vid30, stronger effect = lower value",1 (inactive)
same,normalized growth,"locus YGL240W, strain doc1, stronger effect = lower value",0.96 (inactive)
same,normalized growth,"locus YGL248W, strain PDE1, stronger effect = lower value",0.998 (inactive)
same,normalized growth,"locus YGL253W, strain hxk2, stronger effect = lower value",1.01 (inactive)
same,normalized growth,"locus YGR078C, strain PAC10, stronger effect = lower value",0.996 (inactive)
same,normalized growth,"locus YGR135W, strain pre9, stronger effect = lower value",0.99 (inactive)
same,normalized growth,"locus YGR252W, strain gcn5, stronger effect = lower value",0.978 (inactive)
same,normalized growth,"locus YHR013C, strain ard1, stronger effect = lower value",0.966 (inactive)
same,normalized growth,"locus YHR027C, strain rpn1, stronger effect = lower value",1 (inactive)
same,normalized growth,"locus YHR030C, strain SLT2, stronger effect = lower value",1.01 (inactive) and 0.859 (inactive)
same,normalized growth,"locus YHR079C, strain IRE1 (second series), stronger effect = lower value",0.992 (inactive)
same,normalized growth,"locus YHR079C, strain IRE1, stronger effect = lower value",0.844 (active)
same,normalized growth,"locus YHR094C, strain hxt1, stronger effect = lower value",0.999 (inactive)
same,normalized growth,"locus YHR129C, strain ARP1, stronger effect = lower value",0.995 (inactive)
same,normalized growth,"locus YHR142W, strain chs7, stronger effect = lower value",1.02 (inactive)
same,normalized growth,"locus YHR200W, strain rpn10, stronger effect = lower value",0.991 (inactive)
same,normalized growth,"locus YIL066C, strain RNR3, stronger effect = lower value",0.986 (inactive)
same,normalized growth,"locus YIL073C, strain SPO22, stronger effect = lower value",1.02 (inactive)
same,normalized growth,"locus YIL125W, strain kgd1, stronger effect = lower value",0.994 (inactive)
same,normalized growth,"locus YIR030C, strain dcg1, stronger effect = lower value",1 (inactive)
same,normalized growth,"locus YJL092W, strain hpr5, stronger effect = lower value",1.01 (inactive)
same,normalized growth,"locus YJL095W, strain BCK1 (second series), stronger effect = lower value",0.992 (inactive)
same,normalized growth,"locus YJL095W, strain BCK1, stronger effect = lower value",0.99 (inactive) and 0.866 (active)
same,normalized growth,"locus YJL115W, strain asf1, stronger effect = lower value",1 (inactive)
same,normalized growth,"locus YJL129C, strain trk1, stronger effect = lower value",0.976 (inactive)
same,normalized growth,"locus YJL134W, strain LCB3, stronger effect = lower value",0.99 (inactive)
same,normalized growth,"locus YJL154C, strain vps35, stronger effect = lower value",1 (inactive)
same,normalized growth,"locus YJL164C, strain tpk1, stronger effect = lower value",0.99 (inactive)
same,normalized growth,"locus YJL166W, strain qcr8, stronger effect = lower value",0.992 (inactive)
same,normalized growth,"locus YJL168C, strain set2, stronger effect = lower value",0.977 (inactive)
same,normalized growth,"locus YJL187C, strain SWE1 (second series), stronger effect = lower value",1 (inactive)
same,normalized growth,"locus YJL187C, strain SWE1, stronger effect = lower value",1.02 (inactive)
